Bioassay records: PubChem, several laboratories
The list is not random: actives were taken first. Their share in the collection is about 1.1%.
PriA SSB inh = K. pneumoniae PriA-SSBct interaction inhibition. AlphaScreen SSBct-PriA binding, biotinylated peptide. inhibition, % at 33 µM. 0.6% of 430,000 active; in the data active = inhibition mostly above about 37%, no sharp cut-off; inactive = mostly below about 20%
RN4220 kill = S. aureus RN4220 growth inhibition; OD600, 16 h; inhibition, % (concentration not given with the values); 0.33% of 330,000 active; AID 1259311; in the data active = inhibition above about 85%
ugtP null kill = kills S. aureus RN4220 lacking UgtP; 0.54% of 330,000 active; S. aureus RN4220 ugtP deletion, OD600 growth, 16 h; growth inhibition, % (concentration not given with the values); in the data active = growth inhibition above about 68%
Mtb hypoxia inh = reduces hypoxia-regulated biosensor signal in M. tuberculosis. M. tuberculosis hypoxia-regulated fluorescent reporter, fluorescence. fluorescence inhibition, % (test concentration not listed). 0.1% of 300,000 active. AID 1159583; in the data active = fluorescence inhibition mostly above about 23%, no sharp cut-off; inactive = mostly below about 17%
Large screens that a line does not name were inactive.

CCc1ccc2ncc(S(=O)(=O)c3ccccc3)c(NCc3ccccc3)c2c1	none (no result: RN4220 kill, ugtP null kill, Mtb hypoxia inh)
CCOC(=O)c1ccc(-c2c(-c3ccccc3OC)oc3ccccc23)cc1F	ugtP null kill 92
COc1ccc(Cc2n[nH]c(=S)n2NC(=O)Nc2ccc(Cl)c(Cl)c2)cc1	RN4220 kill 100, ugtP null kill 100
CCOC(=O)c1cn[nH]c1S(=O)(=O)N1CCN(c2ccc(C)cc2C)CC1	none (no result: RN4220 kill, ugtP null kill, Mtb hypoxia inh)
COc1cc2ccccc2cc1C(=O)Nc1ccc(Br)cc1C(=O)c1ccccc1	none (no result: RN4220 kill, ugtP null kill, Mtb hypoxia inh)
Cc1cc(N(CCO)CCO)ccc1N=Nc1cc(F)ccc1F	PriA SSB inh 75
Cc1nc(N2CCC(NC(=O)c3cccc(-n4cccn4)c3)CC2)cc(C(F)(F)F)n1	none (no result: RN4220 kill, ugtP null kill, Mtb hypoxia inh)
O=C(NN=Cc1ccc([N+](=O)[O-])o1)c1cc2ccccc2o1	none (not shown: PriA SSB inh, Mtb hypoxia inh)
O=[N+]([O-])c1ccc(N2CCCCCC2)c2ncccc12	PriA SSB inh 42
CC(=O)c1c(N2CCOCC2)nc2ccc(Br)cc2c1-c1ccccc1	ugtP null kill 85
CCCc1ccc(-c2cc(C(=O)NN=Cc3ccc([N+](=O)[O-])o3)c3ccccc3n2)cc1	RN4220 kill 108, ugtP null kill 99 (no result: Mtb hypoxia inh)
O=[N+]([O-])c1ccc(N2CCOCC2)c2ncccc12	none (no result: RN4220 kill, ugtP null kill, Mtb hypoxia inh)
O=C(C(=O)c1cc(Br)ccc1O)c1cc(Br)ccc1O	RN4220 kill 100, ugtP null kill 100
CCOc1ccc(S(=O)(=O)N2CCc3oncc3C2)cc1F	none (no result: RN4220 kill, ugtP null kill, Mtb hypoxia inh)
O=C(CCl)N1c2ccccc2Oc2ccc3ccccc3c21	RN4220 kill 90, ugtP null kill 99
CCCCN1C(=O)Cc2c1nc(N)c1c(N)nc(N(CCC)CCC)c(C#N)c21	PriA SSB inh 39
O=C(COc1ccc(F)cc1)NN=Cc1cccc2cccnc12	none
Cc1ccc2sc(NNC(=O)c3nc4ccccc4s3)nc2c1C	PriA SSB inh 58 (no result: RN4220 kill, ugtP null kill, Mtb hypoxia inh)
O=C(NN=Cc1ccc([N+](=O)[O-])o1)c1cc2c(ccc3ccccc32)o1	RN4220 kill 98, ugtP null kill 99
CC=NNC(=O)c1cc(Br)ccc1O	none
O=[N+]([O-])c1ccc(N2CCCCC2)c2ncccc12	PriA SSB inh 51
Cc1cc(C)n(-c2ccc(=O)n(CC(=O)NCCNC(=O)c3ccc(NC(=O)C4CC4)cc3)n2)n1	none (no result: RN4220 kill, ugtP null kill, Mtb hypoxia inh)
O=c1c2ccccc2nc(/C=C/c2ccc([N+](=O)[O-])o2)n1-c1ccc(O)cc1	RN4220 kill 99, ugtP null kill 100
COc1ccc(CNc2cc([N+](=O)[O-])ccc2OC)cc1	none
COc1ccc(NC(=O)CSc2ccccc2)c([N+](=O)[O-])c1	none
Oc1ccc(N2CCN(Cc3ccc(OCCCN4CCCCC4)cc3)CC2)cc1	PriA SSB inh 55
c1ccc(COc2ccc(OCCCCN3CCCCC3)cc2)cc1	none
CCCCCCOc1ccc(CN2CCN(C)CC2)cc1	ugtP null kill 86
Cc1cccc(-n2c(/C=C/c3ccc([N+](=O)[O-])o3)nc3ccccc3c2=O)c1	ugtP null kill 99
COC(=O)N1CCC(CNC(=O)N2CCNC2=O)CC1	none (no result: RN4220 kill, ugtP null kill, Mtb hypoxia inh)
c1ccc(C2=NNC(=NCc3ccc4c(c3)OCO4)SC2)cc1	PriA SSB inh 47
CC(C)(C)C(=O)Nc1ccc2c(c1)OCCOCCOc1cc(NC(=O)C(C)(C)C)ccc1OCCOCCO2	Mtb hypoxia inh 36
CCC(=O)Nc1nnc(S(=O)(=O)N2c3ccccc3CC2C)s1 (configuration not stated)	PriA SSB inh 100
COC(=O)C(C)(O)C1(C(=O)SC(C)(C)C)CC1 (configuration not stated)	none (no result: RN4220 kill, ugtP null kill, Mtb hypoxia inh)
CCCCOc1ccc(CN2CCCCC2)cc1	none
COc1ccccc1N1CCN(C(=O)c2nn(-c3ccc(C)cc3)c(=O)cc2OC)CC1	none (no result: RN4220 kill, ugtP null kill, Mtb hypoxia inh)
COc1ccc(C)cc1NCc1ccc([N+](=O)[O-])cc1	PriA SSB inh 40
Cc1cc(Cl)cc2sc(NC(=O)c3ccno3)nc12	none (no result: RN4220 kill, ugtP null kill, Mtb hypoxia inh)
O=[N+]([O-])c1ccc(-c2csc(NN=Cc3cccnc3)n2)cc1	none
CCC(C)(C)NC(=O)C(c1ccccc1Cl)N(C(=O)CCC(=O)Nc1cc(C)on1)C1CC1 (configuration not stated)	PriA SSB inh 49
Cc1cc(NC(=O)CCC(=O)N(C2CC2)C(C(=O)NC(C)(C)C)c2ccccc2Cl)no1 (configuration not stated)	none
O=C(Nc1cccc2ncccc12)c1ccc(Cl)cc1	PriA SSB inh 48
Fc1cccc(Cl)c1C=Nn1c(-c2cccnc2)n[nH]c1=S	none (no result: RN4220 kill, ugtP null kill, Mtb hypoxia inh)
O=C(Cn1cnc2c(-c3ccc(Cl)cc3)csc2c1=O)Nc1ccc(F)cc1F	none (no result: RN4220 kill, ugtP null kill, Mtb hypoxia inh)
C=CC#CC[N+]1(CC#Cc2ccccc2)CCOCC1	PriA SSB inh 54
O=C(Nc1ccc(-c2ccc3nnc(-c4ccccn4)n3n2)cc1)c1cccnc1Cl	PriA SSB inh 87 (no result: RN4220 kill, ugtP null kill, Mtb hypoxia inh)
CO[C@@H](CN)c1ccc(C)s1	none (no result: RN4220 kill, ugtP null kill, Mtb hypoxia inh)
Cc1cnnn1-c1ccc(C(=O)CCl)cc1	RN4220 kill 98, ugtP null kill 98
O=C(Nc1ccc(-c2ccc3nnc(-c4ccccn4)n3n2)cc1)c1cccc2ccccc12	none (no result: RN4220 kill, ugtP null kill, Mtb hypoxia inh)
